DAX1 inh-1: NR0B1 (DAX1) inhibition. P51843. HEK293 Gal4-DAX1 luciferase reporter, luminescence. inhibition, % at 6.75 µM. 0.99% of 340,000 active;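 active = inhibition above the mean over all tested compounds plus 3 SD, cut at about 4.2% in these data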;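 also: 0% = DAX1-transfected cells with DMSO and 100% = empty-vector control cells with DMSO; inhibition shows as a rise in luminescence from relieved DAX1 repression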
Target sequence (P51843 207-470 limits assumed): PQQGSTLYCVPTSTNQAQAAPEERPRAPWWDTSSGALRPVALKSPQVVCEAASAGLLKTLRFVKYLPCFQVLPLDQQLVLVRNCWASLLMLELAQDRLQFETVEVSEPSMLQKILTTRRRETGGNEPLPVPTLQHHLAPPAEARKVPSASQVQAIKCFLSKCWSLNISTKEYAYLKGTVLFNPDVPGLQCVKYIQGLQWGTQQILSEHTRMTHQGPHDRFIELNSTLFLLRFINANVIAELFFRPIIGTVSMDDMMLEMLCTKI
hcDAF-12 act: activates DAF-12 receptor from parasite H. contortus | 1.4% of 370,000 active | HEK293 hcDAF-12 lit1-tk-luc reporter, luminescence; 0% DMSO, 100% Δ7-dafachronic acid | AID 652067 | activation, % at 6.8 µM;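 active = activation above the mean of all tested compounds plus 3 SD, cut at about 5.5% in these data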;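 also: 100% = response to 3 µM Δ7-dafachronic acid high control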
DAX1 inh-2: inhibitors of DAX1 repression of SF-1 activated StAR promoter; HEK293T StAR-luciferase reporter, SF-1/DAX-1 repression relief; inhibition, % at 6.8 µM; 1.1% of 370,000 active;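 active = inhibition above the mean over all tested compounds plus 3 SD, cut at about 3.6% in these data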;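 also: 0% = DAX-1 cells with DMSO and 100% = cells lacking DAX-1 with DMSO; higher inhibition means more luminescence from relief of DAX-1 repression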
Wee1 degr inh: human Wee1 degradation inhibition, primary screen; AID 1321; 1.2% of 220,000 active; P30291; reporter increase, % at 5 µM; HeLa Luc-Wee1K328M stability, luciferase luminescence; 100% = proteasome inhibitor MG132 effect;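 active = activation above the mean of all tested compounds plus 3 SD, set per screening run, cut at about 8.8% in these data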;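 also: cells exposed to compound for 20 h before luminescence read; 0% = DMSO alone and 100% = MG132 at 30 µM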
hgDAF12 agonist: agonists of H. glycines DAF-12 nuclear receptor; HEK293 GAL4-hgDAF12 UAS-luciferase reporter, agonist luminescence; normalized to butyrate control; activation, % at 6.8 µM; 1.8% of 370,000 active;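 active = activation above a cutoff set at the mean of all screened compounds plus 3 SD, cut at about 10% in these data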;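 also: 0% = DMSO wells and 100% = sodium butyrate wells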
ssDAF12 agonist: activators of S. stercoralis DAF-12 nuclear receptor. activation, % at 6.8 µM. 1% of 370,000 active. HEK293 ssDAF-12/GRIP1 lit1-tk-luc reporter, luminescence; % of 3 µM dafachronic acid response;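 active = activation above the mean over all tested compounds plus 3 SD, cut at about 0.9% in these data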;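 also: 0% = DMSO-only wells and 100% = 3 µM delta7-dafachronic acid wells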
DAX1 conf: confirmation of human DAX1 (NR0B1) inhibitors. 87% of 2,400 active. HEK293T StAR-promoter luciferase reporter, SF-1/DAX-1 repression. inhibition, % at 6.8 µM. AID 652134. shares compounds with DAX1 inh-2;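 active = inhibition above the average of every tested compound plus 3 SD, cut at about 3.8% in these data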;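 also: 0% = DAX-1 cells with DMSO and 100% = no DAX-1 control cells with DMSO; active compounds raise luminescence by relieving repression of the StAR reporter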
SF1 AF2mut Luc: counter-screen for DAX1 inhibitors: nonselective inhibitors with SF-1 AF2 mutant | 78% of 2,400 active | shares compounds with DAX1 inh-2 | inhibition, % at 6.8 µM | HEK293 StAR-luciferase, luminescence;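 active = inhibition above the mean of all tested compounds plus 3 SD, cut at about 3% in these data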;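 also: 0% = DAX-1 transfected cells with DMSO and 100% = cells without DAX-1 with DMSO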
LXRb hcDAF ctr: LXR-beta agonism as hcDAF-12 counter-screen; shares compounds with hcDAF-12 act; HEK293 Gal4-LXR tk-luc reporter, luminescence, 24 h; normalized: DMSO 0%, positive control 100%; activation, % at 6.8 µM; 3,400 tested, under 10 active;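 active = mean percent activation of the reporter above a cutoff set as the average over tested compounds plus their standard deviation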
Target sequence (P55055 whole entry, looked up, the tested form may be a part): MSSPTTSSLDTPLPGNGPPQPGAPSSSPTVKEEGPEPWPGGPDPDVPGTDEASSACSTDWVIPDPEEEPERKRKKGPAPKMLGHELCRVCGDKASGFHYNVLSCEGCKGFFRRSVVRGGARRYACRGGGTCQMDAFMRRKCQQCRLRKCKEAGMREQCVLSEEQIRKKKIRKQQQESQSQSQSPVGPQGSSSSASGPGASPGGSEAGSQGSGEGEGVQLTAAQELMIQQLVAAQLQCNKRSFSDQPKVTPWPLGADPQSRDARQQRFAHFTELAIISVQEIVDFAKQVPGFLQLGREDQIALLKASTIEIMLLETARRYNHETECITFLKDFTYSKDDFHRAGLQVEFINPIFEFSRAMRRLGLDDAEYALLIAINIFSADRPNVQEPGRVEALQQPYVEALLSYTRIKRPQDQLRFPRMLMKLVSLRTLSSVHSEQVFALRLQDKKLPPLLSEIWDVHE
hcDAF12 ag: confirmation of H. contortus DAF-12 agonists | HEK293 hcDAF-12 lit1-tk-luc reporter, luminescence; % of Δ7-dafachronic acid response | activation, % at 6.8 µM | shares compounds with hcDAF-12 act | 61% of 3,400 active;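 active = mean activation across triplicate tests above the threshold derived from the earlier primary screen, cut at about 5.5% in these data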;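 also: 0% = DMSO only wells and 100% = 3 µM Δ7-dafachronic acid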
hgDAF12 ag: hgDAF-12 agonism, confirmation assay; activation, % at 6.8 µM; shares compounds with hgDAF12 agonist; 80% of 3,300 active; HEK293 GAL4-hgDAF12 luciferase reporter, agonist mode; percent of butyrate response;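 active = mean activation over triplicate wells above the hit cutoff derived from the earlier primary screen, cut at about 11% in these data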;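 also: 0% = DMSO low control and 100% = 2 mM sodium butyrate high control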
LXRb DAF12 ctr: counter-screen for DAF-12 agonists: agonists of human LXR-beta; shares compounds with hgDAF12 agonist; HEK293 Gal4-LXR luciferase reporter, 24 h; activation, % at 6.8 µM; 3,300 tested, under 10 active; AID 743051;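 active = mean activation of the triplicate above a set limit carried over from the primary screen, none filed active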
* = called active by the depositor; x = no result shown. Shown are actives, neighbours in structure and some others; about 4.6% of the full set was active somewhere.

SMILES | DAX1 inh-1 | hcDAF-12 act | DAX1 inh-2 | Wee1 degr inh | hgDAF12 agonist | ssDAF12 agonist | DAX1 conf | SF1 AF2mut Luc | hgDAF12 ag | LXRb DAF12 ctr | others
Cc1ccc(C(=O)Nc2nc3ccccc3s2)s1 | 0.6 | 11.9* | 4.8* | 1.9 | 21.4* | 0.7 | 15.8* | 6.2* | 21.7* | 1.2 | LXRb hcDAF ctr=1.8;hcDAF12 ag=11.1*
C/C(=N/NC(=O)c1ccoc1C)c1cccc(NC(=O)C(F)(F)F)c1 | 1.9 | 2.8 | 6.0* | -2.0 | 15.0* | 0.6 | 6.3* | 2.4 | 6.3 | 0.1
C=CCNc1nc(-c2ccc(O)c(C(N)=O)c2)cs1 | 0.8 | 0.4 | 0.6 | 0.2 | 1.6 | -0.7 | x | x | x | x
Clc1ccc(-c2cnc3ccccc3n2)cc1 | 2.9 | 3.4 | 1.2 | 4.4 | 8.7 | -0.8 | x | x | x | x
COc1ccc(CNC(=O)c2cc(S(=O)(=O)N3CCCCC3)ccc2Cl)cc1OC | -4.7 | -4.1 | -4.4 | x | -5.9 | -1.8 | x | x | x | x
Cc1cccc(C)c1NC(=O)c1cnn(-c2ccccc2)c1C | 0.6 | -0.1 | -0.6 | x | 1.3 | -1.1 | x | x | x | x
COc1cc(/C=N/Nc2ccccn2)cc(OC)c1O | -0.3 | 1.8 | -0.7 | -0.1 | 0.8 | -0.6 | x | x | x | x
C/C(=N/NC(=O)c1cccs1)c1ccc(N2CCOCC2)cc1 | 3.6 | 6.0* | 4.7* | 3.0 | 19.8* | 0.2 | 3.5 | 1.7 | 5.1 | 0.2
O=C(NC(=S)Nc1ccc2c(c1)OCCO2)c1ccccc1 | 1.3 | 4.0 | 4.7* | -0.7 | 14.4* | 0.3 | 15.8* | 8.7* | 20.6* | 0.9
Nc1nc(SCc2ccccc2)c2ncn(C3CCCCC3)c2n1 | -0.6 | 1.3 | 1.2 | x | 0.8 | -1.2 | x | x | x | x
Cc1c(NC(=S)NC(=O)c2sc3ccccc3c2Cl)cccc1C(=O)O | -0.6 | 2.7 | 5.9* | 4.2 | 17.9* | 0.2 | 9.6* | 6.8* | 15.7* | 0.5
Cc1ccc2nc(N(CCN3CCOCC3)C(=O)CCS(=O)(=O)c3ccccc3)sc2c1 | 3.7 | 0.2 | 5.1* | x | 13.8* | -0.1 | 6.8* | 4.8* | 11.4* | 0.3
COC(=O)Cc1ccc(NC(=S)N2CCCC(C)C2)cc1 (configuration not stated) | -1.5 | 1.4 | -0.2 | -1.0 | -1.4 | -0.9 | x | x | x | x
Cc1ccc(C2=NN3C(C2)c2ccccc2OC32C(=O)Nc3ccccc32)cc1 (configuration not stated) | 2.1 | 18.5* | 5.3* | 7.0 | 25.5* | 2.2* | 9.9* | 9.4* | 19.6* | 0.9 | LXRb hcDAF ctr=1.1;hcDAF12 ag=8.3*
CCN(CC)CCN(C(=O)c1ccc2ncsc2c1)c1nc2cc3c(cc2s1)OCO3 | -0.8 | 15.9* | 14.8* | x | 17.4* | 2.6* | 10.6* | 11.3* | 15.1* | 0.6 | LXRb hcDAF ctr=1.5;hcDAF12 ag=11.0*
COc1cc(C2C(C(=O)c3ccc(C)o3)=C(O)C(=O)N2CCN2CCOCC2)ccc1OCCC(C)C (configuration not stated) | 0.3 | -1.1 | 0.1 | x | 0.2 | -0.8 | x | x | x | x
COc1cc2ccccc2cc1C(=O)NCC(c1cccs1)N(C)C (configuration not stated) | 2.5 | 6.4* | 10.3* | 2.7 | 14.9* | -0.5 | 11.8* | 7.1* | 15.6* | 0.8
Cc1ccc(-c2nc3ccc([N+](=O)[O-])cc3[nH]2)cc1 | -2.4 | 7.1* | 9.2* | -0.7 | 17.8* | -0.1 | 13.8* | 6.7* | 17.7* | 1.0 | LXRb hcDAF ctr=1.3;hcDAF12 ag=7.1*
Cc1ccc2nc(-c3ccc(F)cc3)c(CC3CCCCC3)n2c1 | x | 9.7* | 6.6* | x | 13.9* | 1.5* | 3.3 | 5.0* | 9.9 | 0.3 | LXRb hcDAF ctr=0.1;hcDAF12 ag=4.6
Cn1c(C=O)c(C#Cc2ccccc2)c2ccccc21 | 0.5 | 2.4 | -0.9 | x | -2.1 | 0.4 | x | x | x | x
COc1cccc(CCNC(=O)c2cc(COc3ccc(C)c(C)c3)on2)c1OC | 4.4* | 4.3 | 4.6* | x | 13.8* | 0.1 | 7.8* | 3.4* | 16.0* | 0.8
CCCC(=O)Nc1nnc(-c2ccco2)s1 | 0.3 | 1.9 | 0.8 | 8.7 | 3.2 | -0.9 | x | x | x | x
C#CCN(Cc1ccco1)C(=O)c1nnc2c3ccccc3n(S(=O)(=O)c3ccc(C)cc3)c2n1 | x | 1.2 | -0.6 | x | 2.0 | -0.2 | x | x | x | x
OCC1OC(n2cnc3c(N4CCCCC4)ncnc32)C(O)C1O (configuration not stated) | 1.1 | -1.0 | 0.0 | x | -0.2 | -1.4 | x | x | x | x
O=C(Nc1ncccc1O)c1ccc2c(c1)OCCO2 | 8.1* | 7.2* | 32.7* | x | 60.2* | 1.3* | 41.8* | 21.8* | 57.5* | 0.8 | LXRb hcDAF ctr=1.8;hcDAF12 ag=4.0
SMILES | DAX1 inh-1 | hcDAF-12 act | DAX1 inh-2 | Wee1 degr inh | hgDAF12 agonist | ssDAF12 agonist | DAX1 conf | SF1 AF2mut Luc | hgDAF12 ag | LXRb DAF12 ctr | others
C/C(=N/NC(=O)c1ccc(C)s1)c1cccc(NC(=O)c2ccoc2C)c1 | 0.1 | -0.7 | 0.6 | x | 3.7 | -1.2 | x | x | x | x
O=C(COc1coc(CN2CCN(c3ccccc3F)CC2)cc1=O)NC1CCCC1 | -0.3 | -2.4 | 0.8 | x | 0.6 | -0.7 | x | x | x | x
O=C1c2ccccc2S(=O)(=O)N1CC1CC(c2ccc(Cl)cc2)=NO1 (configuration not stated) | 1.5 | 6.7* | 4.8* | 6.0 | 15.2* | 0.4 | 14.1* | 7.5* | 13.8* | 0.6 | LXRb hcDAF ctr=0.8;hcDAF12 ag=2.5
CC1CCN(S(=O)(=O)c2ccc(C(=O)Nc3ncccc3O)cc2)CC1 | 3.0 | 0.0 | 6.3* | x | 15.5* | -0.2 | 8.4* | 4.3* | 15.1* | 0.1
Clc1ccc(/C=C/c2nc3ccccc3[nH]2)cc1 | -3.0 | 7.7* | 4.5* | -1.4 | 13.6* | 0.2 | 11.1* | 5.8* | 13.2* | 1.1 | LXRb hcDAF ctr=1.7;hcDAF12 ag=8.9*
CCOc1ccccc1Nc1nnc(SCC(=O)NC2CC2)s1 | 0.5 | 0.8 | -0.5 | x | 0.4 | -0.9 | x | x | x | x
CCCCc1cccc2[nH]cc(C)c12 | x | -0.5 | -0.1 | x | 2.2 | -1.6 | x | x | x | x
COc1ccc(/C=C/C(=O)Nc2ccccc2C(=O)O)cc1 | -2.3 | 6.2* | 5.2* | -0.6 | 14.0* | 0.4 | 7.9* | 2.9 | 11.1* | 0.6
C/C(=N\Nc1nccnc1Cl)c1ccc(Cl)c(Cl)c1 | 2.4 | 6.3* | 4.5* | x | 16.7* | 0.6 | 2.8 | 2.7 | 3.3 | 0.1
COc1ccc(C(=O)Nc2ccc3c(c2)OCO3)cc1S(=O)(=O)N1CCOCC1 | 0.4 | 1.0 | -1.1 | x | 0.7 | -1.1 | x | x | x | x

Compound activity deposited in PubChem by The Scripps Research Institute Molecular Screening Center.
